{"source": "paper PMC7862700", "about": "“An all-to-all approach to the identification of sequence-specific readers for epigenetic DNA modifications on cytosine”", "experiment_in_all_cases": "DAPPL (digital affinity profiling via proximity ligation, sequencing); 10 mM Tris-HCl pH 7.5, 50 mM NaCl, 1 mM DTT, 4% glycerol, room temperature, 30 min; GST-TFs on glutathione beads, 16-mer random dsDNA library, 0.1% formaldehyde crosslink after washing; high values mean tight binding", "details_in_all_cases": "protein: recombinant; tags: N-terminal GST; dsDNA, one strand shown", "key": {"[1]": {"target": "T1, GABPA (Homo sapiens, UniProt Q06546 1-454)", "T1 sequence": "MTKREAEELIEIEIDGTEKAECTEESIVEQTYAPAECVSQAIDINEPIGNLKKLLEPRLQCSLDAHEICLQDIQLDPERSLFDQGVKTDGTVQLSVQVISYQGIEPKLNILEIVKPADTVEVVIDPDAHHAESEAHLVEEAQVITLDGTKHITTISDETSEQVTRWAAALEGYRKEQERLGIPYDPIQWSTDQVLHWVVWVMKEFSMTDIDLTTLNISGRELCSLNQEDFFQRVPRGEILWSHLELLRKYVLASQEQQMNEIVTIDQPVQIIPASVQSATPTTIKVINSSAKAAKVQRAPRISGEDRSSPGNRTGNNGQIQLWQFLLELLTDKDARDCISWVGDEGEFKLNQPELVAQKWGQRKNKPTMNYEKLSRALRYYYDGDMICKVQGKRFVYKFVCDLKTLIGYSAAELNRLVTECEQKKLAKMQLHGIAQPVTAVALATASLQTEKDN", "in_short": "(§1)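 Sequencing on an Illumina NextSeq500 followed washing, crosslinking with 0.1% formaldehyde, proximity ligation (BsaI/T4 ligase, 1 h, 37 °C) and PCR amplification of pools that had been incubated for 30 min at room temperature with 200 nmole of a random double-stranded 16-mer DNA library in Tris/NaCl/DTT/glycerol buffer. Each pool held DNA-barcoded human transcription factors, expressed in yeast as GST fusions and captured on glutathione beads, plus a tag-only sample. Binding signal is a hexamer's read frequency for a factor divided by its frequency in the tag-only sample.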"}, "[2]": {"target": "ELF1 (Homo sapiens, UniProt P32519 1-619)", "sequence (P32519 whole entry)": "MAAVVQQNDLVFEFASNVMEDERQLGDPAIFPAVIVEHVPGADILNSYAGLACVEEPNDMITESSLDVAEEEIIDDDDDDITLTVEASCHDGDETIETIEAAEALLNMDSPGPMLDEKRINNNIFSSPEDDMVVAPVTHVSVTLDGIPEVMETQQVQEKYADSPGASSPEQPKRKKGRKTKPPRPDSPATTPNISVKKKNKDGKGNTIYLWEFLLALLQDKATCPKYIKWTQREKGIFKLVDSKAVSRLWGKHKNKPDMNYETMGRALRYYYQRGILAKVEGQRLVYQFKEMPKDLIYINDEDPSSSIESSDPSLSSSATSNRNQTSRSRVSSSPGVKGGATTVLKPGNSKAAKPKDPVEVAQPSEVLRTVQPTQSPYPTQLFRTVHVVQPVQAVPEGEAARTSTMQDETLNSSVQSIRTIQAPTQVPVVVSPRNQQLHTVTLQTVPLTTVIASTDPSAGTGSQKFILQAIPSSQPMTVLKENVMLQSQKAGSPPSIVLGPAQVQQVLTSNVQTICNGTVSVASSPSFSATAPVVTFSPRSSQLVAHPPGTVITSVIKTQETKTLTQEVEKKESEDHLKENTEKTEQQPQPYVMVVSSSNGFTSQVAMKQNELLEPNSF", "in_short": "as §1"}, "[3]": {"target": "T2, EHF (Homo sapiens, UniProt Q9NZC4 1-300)", "T2 sequence": "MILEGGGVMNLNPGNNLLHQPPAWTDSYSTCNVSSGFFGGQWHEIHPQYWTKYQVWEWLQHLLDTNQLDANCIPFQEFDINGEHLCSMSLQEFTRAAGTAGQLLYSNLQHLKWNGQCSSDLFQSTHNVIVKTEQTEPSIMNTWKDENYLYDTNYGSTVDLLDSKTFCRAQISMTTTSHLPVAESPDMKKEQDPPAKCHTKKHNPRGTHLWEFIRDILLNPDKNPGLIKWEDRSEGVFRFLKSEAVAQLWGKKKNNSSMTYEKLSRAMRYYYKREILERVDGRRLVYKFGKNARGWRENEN", "in_short": "as §1"}, "[4]": {"target": "SPIB (Homo sapiens, UniProt Q01892 1-262)", "sequence (Q01892 whole entry)": "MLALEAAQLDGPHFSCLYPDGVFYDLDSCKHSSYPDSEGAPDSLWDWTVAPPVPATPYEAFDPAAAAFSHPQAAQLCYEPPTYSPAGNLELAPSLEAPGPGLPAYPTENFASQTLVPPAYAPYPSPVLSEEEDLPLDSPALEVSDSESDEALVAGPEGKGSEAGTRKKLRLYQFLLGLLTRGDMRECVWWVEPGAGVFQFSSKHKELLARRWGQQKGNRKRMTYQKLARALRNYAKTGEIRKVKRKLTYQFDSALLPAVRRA", "in_short": "as §1"}, "[5]": {"target": "ETV5 (Homo sapiens, UniProt P41161 1-510)", "sequence (P41161 whole entry)": "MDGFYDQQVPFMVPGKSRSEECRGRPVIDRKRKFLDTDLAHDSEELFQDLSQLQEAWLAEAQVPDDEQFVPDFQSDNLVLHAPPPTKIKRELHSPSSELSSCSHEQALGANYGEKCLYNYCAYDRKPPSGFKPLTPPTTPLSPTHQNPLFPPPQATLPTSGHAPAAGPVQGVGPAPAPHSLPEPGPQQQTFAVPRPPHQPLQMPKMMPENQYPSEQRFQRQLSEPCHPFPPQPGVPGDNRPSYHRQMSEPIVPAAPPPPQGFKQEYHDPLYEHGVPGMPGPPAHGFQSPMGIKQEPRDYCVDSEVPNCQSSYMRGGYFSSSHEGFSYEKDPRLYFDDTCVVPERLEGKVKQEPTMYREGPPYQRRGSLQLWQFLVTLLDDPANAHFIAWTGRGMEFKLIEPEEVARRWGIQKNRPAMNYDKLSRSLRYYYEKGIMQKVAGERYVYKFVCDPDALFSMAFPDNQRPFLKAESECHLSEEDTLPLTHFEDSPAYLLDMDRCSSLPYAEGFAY", "in_short": "as §1"}, "[6]": {"target": "ELF4 (Homo sapiens, UniProt Q99607 1-663)", "sequence (Q99607 whole entry)": "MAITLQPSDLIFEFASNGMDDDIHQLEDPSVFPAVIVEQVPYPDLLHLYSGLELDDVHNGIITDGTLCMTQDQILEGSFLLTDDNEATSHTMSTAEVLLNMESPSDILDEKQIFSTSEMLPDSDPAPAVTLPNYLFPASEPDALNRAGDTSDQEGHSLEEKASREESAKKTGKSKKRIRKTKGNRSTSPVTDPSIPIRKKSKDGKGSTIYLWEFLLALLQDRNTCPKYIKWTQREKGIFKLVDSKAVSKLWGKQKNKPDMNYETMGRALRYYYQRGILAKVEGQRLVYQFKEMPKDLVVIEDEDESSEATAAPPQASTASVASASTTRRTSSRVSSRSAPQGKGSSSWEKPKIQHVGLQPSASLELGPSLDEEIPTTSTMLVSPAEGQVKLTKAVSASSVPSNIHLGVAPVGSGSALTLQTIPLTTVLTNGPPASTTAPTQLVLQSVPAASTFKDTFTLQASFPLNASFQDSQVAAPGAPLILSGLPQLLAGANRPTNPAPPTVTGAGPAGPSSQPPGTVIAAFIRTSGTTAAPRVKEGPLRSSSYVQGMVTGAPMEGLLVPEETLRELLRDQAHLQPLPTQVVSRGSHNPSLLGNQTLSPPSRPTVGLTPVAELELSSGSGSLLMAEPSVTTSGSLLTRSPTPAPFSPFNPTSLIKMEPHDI", "in_short": "as §1"}, "[7]": {"target": "T3, ELK4 (Homo sapiens, UniProt P28324-2 1-405)", "T3 sequence": "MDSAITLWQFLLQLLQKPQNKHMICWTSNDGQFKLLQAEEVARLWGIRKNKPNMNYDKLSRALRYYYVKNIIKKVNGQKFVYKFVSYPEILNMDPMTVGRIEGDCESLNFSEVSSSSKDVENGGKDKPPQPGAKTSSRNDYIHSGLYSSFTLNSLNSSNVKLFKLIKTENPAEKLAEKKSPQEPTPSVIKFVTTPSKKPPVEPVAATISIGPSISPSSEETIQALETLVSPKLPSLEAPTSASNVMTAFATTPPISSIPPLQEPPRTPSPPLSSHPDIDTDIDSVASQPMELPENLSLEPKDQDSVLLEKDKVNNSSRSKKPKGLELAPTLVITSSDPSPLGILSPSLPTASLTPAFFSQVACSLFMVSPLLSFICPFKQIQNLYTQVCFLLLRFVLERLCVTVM", "in_short": "as §1"}, "[8]": {"target": "T4, ETV2 (Homo sapiens, UniProt O00321 1-342)", "T4 sequence": "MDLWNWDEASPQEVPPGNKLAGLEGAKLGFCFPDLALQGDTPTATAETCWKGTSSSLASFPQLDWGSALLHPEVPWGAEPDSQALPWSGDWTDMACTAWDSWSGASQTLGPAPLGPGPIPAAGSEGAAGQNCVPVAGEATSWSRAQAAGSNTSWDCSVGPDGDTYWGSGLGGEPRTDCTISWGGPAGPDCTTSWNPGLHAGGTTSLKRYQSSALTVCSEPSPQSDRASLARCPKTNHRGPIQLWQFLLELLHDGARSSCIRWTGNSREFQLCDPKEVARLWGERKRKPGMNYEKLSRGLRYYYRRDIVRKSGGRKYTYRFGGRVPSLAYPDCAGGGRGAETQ", "in_short": "as §1"}, "[9]": {"target": "T5, ELF3 (Homo sapiens, UniProt P78545 1-371)", "T5 sequence": "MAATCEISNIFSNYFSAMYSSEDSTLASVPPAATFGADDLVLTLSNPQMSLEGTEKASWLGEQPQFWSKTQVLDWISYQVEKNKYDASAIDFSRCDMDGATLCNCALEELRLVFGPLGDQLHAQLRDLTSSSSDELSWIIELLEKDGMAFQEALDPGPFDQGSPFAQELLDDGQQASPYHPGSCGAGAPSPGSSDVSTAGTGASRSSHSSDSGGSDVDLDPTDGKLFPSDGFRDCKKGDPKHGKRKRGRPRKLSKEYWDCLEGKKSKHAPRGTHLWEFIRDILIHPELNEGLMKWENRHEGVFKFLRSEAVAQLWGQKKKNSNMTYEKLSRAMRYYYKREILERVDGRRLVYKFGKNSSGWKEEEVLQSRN", "in_short": "as §1"}, "[10]": {"target": "ETV1 (Homo sapiens, UniProt P50549 1-477)", "sequence (P50549 whole entry)": "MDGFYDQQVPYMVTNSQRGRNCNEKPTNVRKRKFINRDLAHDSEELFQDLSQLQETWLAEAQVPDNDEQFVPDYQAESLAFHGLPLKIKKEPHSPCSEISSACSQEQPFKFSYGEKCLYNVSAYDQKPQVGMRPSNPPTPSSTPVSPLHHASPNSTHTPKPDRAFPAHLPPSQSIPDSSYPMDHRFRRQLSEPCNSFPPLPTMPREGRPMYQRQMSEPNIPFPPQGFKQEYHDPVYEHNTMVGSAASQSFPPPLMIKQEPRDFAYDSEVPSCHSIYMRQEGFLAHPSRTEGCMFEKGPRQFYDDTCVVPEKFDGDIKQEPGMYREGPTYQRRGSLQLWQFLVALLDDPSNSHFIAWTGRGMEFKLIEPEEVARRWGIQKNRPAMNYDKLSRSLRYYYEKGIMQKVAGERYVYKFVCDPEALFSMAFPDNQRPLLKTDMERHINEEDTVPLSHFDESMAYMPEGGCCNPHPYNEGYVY", "in_short": "as §1"}, "[11]": {"target": "T6, SPDEF (Homo sapiens, UniProt O95238 1-335)", "T6 sequence": "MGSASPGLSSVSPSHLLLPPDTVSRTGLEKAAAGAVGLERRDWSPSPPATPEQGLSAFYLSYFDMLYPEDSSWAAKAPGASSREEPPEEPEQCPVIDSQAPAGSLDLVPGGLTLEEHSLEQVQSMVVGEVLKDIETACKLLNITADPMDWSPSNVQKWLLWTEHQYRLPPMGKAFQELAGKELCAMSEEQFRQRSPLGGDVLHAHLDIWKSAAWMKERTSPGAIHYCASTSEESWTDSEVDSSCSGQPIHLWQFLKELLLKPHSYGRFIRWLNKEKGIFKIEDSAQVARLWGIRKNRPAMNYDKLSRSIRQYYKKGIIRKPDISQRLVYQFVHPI", "in_short": "as §1"}, "[12]": {"target": "T7, ETV3 (Homo sapiens, UniProt P41162-2 1-143)", "T7 sequence": "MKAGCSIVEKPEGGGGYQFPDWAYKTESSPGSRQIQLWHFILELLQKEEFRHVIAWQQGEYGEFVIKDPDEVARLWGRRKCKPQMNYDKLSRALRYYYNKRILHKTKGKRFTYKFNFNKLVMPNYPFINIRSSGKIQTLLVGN", "in_short": "as §1"}, "[13]": {"target": "ETV6 (Homo sapiens, UniProt P41212 1-452)", "sequence (P41212 whole entry)": "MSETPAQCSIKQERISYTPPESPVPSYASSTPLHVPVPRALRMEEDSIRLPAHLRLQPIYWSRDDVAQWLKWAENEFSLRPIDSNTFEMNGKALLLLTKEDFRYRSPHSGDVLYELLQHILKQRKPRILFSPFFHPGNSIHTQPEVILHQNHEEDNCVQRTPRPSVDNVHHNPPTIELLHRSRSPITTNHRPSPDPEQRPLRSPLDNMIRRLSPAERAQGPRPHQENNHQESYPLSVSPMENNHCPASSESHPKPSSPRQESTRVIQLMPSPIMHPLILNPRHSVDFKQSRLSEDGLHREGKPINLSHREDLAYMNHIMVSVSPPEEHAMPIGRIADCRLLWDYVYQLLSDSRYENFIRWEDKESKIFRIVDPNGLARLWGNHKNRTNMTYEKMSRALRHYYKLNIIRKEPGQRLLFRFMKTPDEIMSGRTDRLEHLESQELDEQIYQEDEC", "in_short": "as §1"}}, "data": [{"sequence": "ACGCGG", "values": [{"measurement": "binding signal", "setting": "[1]", "value": "1.01 fold enrichment (6-mer frequency, TF over GST control)"}, {"measurement": "binding signal", "setting": "[2]", "value": "1.03 fold enrichment (6-mer frequency, TF over GST control)"}, {"measurement": "binding signal", "setting": "[3]", "value": "1.04 fold enrichment (6-mer frequency, TF over GST control)"}, {"measurement": "binding signal", "setting": "[4]", "value": "1.04 fold enrichment (6-mer frequency, TF over GST control)"}, {"measurement": "binding signal", "setting": "[5]", "value": "1.02 fold enrichment (6-mer frequency, TF over GST control)"}, {"measurement": "binding signal", "setting": "[6]", "value": "1 fold enrichment (6-mer frequency, TF over GST control)"}, {"measurement": "binding signal", "setting": "[7]", "value": "1.03 fold enrichment (6-mer frequency, TF over GST control)"}, {"measurement": "binding signal", "setting": "[8]", "value": "1.18 fold enrichment (6-mer frequency, TF over GST control)"}, {"measurement": "binding signal", "setting": "[9]", "value": "1.07 fold enrichment (6-mer frequency, TF over GST control)"}, {"measurement": "binding signal", "setting": "[10]", "value": "1.02 fold enrichment (6-mer frequency, TF over GST control)"}, {"measurement": "binding signal", "setting": "[11]", "value": "1.08 fold enrichment (6-mer frequency, TF over GST control)"}, {"measurement": "binding signal", "setting": "[12]", "value": "1.02 fold enrichment (6-mer frequency, TF over GST control)"}, {"measurement": "binding signal", "setting": "[13]", "value": "1.07 fold enrichment (6-mer frequency, TF over GST control)"}]}]}
